Drawing on PubChem BioAssay AID598 (SRMLSC, 2007), this text covers viability for 97 molecules.

In all, about 85,000 compounds went through this assay and about 5,100 (6%) were called active. The full list was thinned out, with actives kept by preference. Unmarked numbers belong to inactive results.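 The calls were made as follows: active = viability at or below 40%; inactive = viability above 40%.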

The experiment can be described thus: proliferation blockers of H69AR lung cancer cells, primary screen, cell-based, human, 86K library (AID 598).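 Also: multidrug resistant small cell line overexpressing MRP-1 efflux transporter; 100% = mean luminescence of untreated control wells.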 To be noted: H69AR lung tumor viability, ATP luminescence, 72 h; at 10 µM; active compounds read low.
Usually viability stands for a read-out of living cells in per cent, often relative to untreated cells. On to `COC(=O)c1cc(NC(=O)C2C3C=CC(C3)C2C(=O)O)cc(C(=O)OC)c1` (configuration not stated), for which the viability is 94.8%.

Take `Cc1ccc(-n2nc3cc(C)c(NC(=O)c4cccnc4)cc3n2)cc1`: the viability is 82%.

As to `O=C(C(c1ccccc1)c1ccccc1)N1CCN(CC(O)COc2ccccc2)CC1` (configuration not stated), the viability is 27.1% (active).

On to `COC(=O)c1[nH]c2ccc(Br)cc2c1NC(=O)Oc1ccccc1`, for which the viability is 80.6%.

Take `CCCCNC(=O)CCNC(=O)c1ccc(C(C)(C)C)cc1`: the viability was 102%.

For the molecule `COc1ccc(NC(=O)c2cccc(NC(=O)c3ccco3)c2)c(OC)c1`, the viability is 88.5%.

Consider `Cc1ccc2nc(SC(C)C(=O)NCc3ccco3)[nH]c2c1` (configuration not stated), for which the viability was 85.7%.

For the molecule `Cc1c(NC(=O)c2coc(=O)c(Br)c2)c(=O)n(-c2ccccc2)n1C`, the viability was 2.66% (active).

For `CCn1c(SCC(=O)NCC2CCCO2)nc2cc(S(=O)(=O)N3CCCCC3)ccc21` (configuration not stated), the viability was 96.9%.

As to `Cc1cc(N/C=C\C(=O)c2ccc(Cl)c(Cl)c2)no1`, the viability was 84.8%.

For the molecule `COC(=O)c1ccccc1NC(=O)Cn1nc(C(F)(F)F)c2c1CCC2`, the viability was 84.3%.

Take `CCN1C(=O)/C(=C2/Sc3ccc(OC)cc3N2C)SC1=Nc1ccc(C)cc1`: the viability was 66.1%.

For the molecule `CCCCCCc1cc2cc(-c3nnc(-c4cccc(OC)c4)o3)c(=O)oc2cc1O`, the viability is 2.32% (active).

With `COc1ccc(Nc2cc(=O)oc3ccccc23)cc1`, the viability is 18.4% (active).

`COCCn1c(-c2ccc(OC)c(OC)c2)nc2ccccc21`: the viability was 92.7%.

Regarding `Cc1ccccc1NC(=O)NCc1ccco1`, the viability is 99.6%.

As for `O=C1C(Cl)=C(N2CCOCC2)C(=O)N1c1ccccc1`, the viability was 86.6%.

On to `CCc1ccc(C2C(C#N)=C(N)Oc3n[nH]c(CC(=O)OC)c32)cc1` (configuration not stated), for which the viability was 92.7%.

As to `CCNCCC(=O)N1c2ccccc2Sc2ccc(NC(=O)OCC)cc21`, the viability was 78.6%.

As for `COC(=O)c1ccccc1Oc1c(F)c(F)nc(N2CCOCC2)c1F`, the viability was 67.1%.

For the molecule `CCOC(=O)CN(Cc1ccc(OC)c(OC)c1)S(=O)(=O)c1ccc(OC)cc1`, the viability is 87.8%.

Regarding `COc1ccccc1NS(=O)(=O)N(C)C`, the viability was 104%.

With `Cc1nc(-c2ccc(NC(=O)c3cccs3)cc2)cs1`, the viability is 70.7%.

For the molecule `O=C(NC1CCCCC1)n1c(=O)oc2cc(S(=O)(=O)N3CCCCC3)ccc21`, the viability is 60.7%.

As to `COc1ccc(C(=O)n2nc(-c3ccc(Cl)cc3)nc2N)cc1OC`, the viability was 83.9%.

For `Cc1ccc(S(=O)(=O)/N=C(\CN2CCOCC2)N2CCOCC2)cc1`, the viability is 96.2%.

`COC(=O)Nc1c(C)n(C)n(-c2ccccc2)c1=O`: the viability was 99.9%.

`CC1=CC(C)(C)Nc2ccc(OC(=O)C(Cc3ccccc3)N3C(=O)C4CCCCC4C3=O)cc21` (configuration not stated): the viability is 80.3%.

In the case of `CC(C)CCNc1nc(N2CCCC2)c2c(c1C#N)CCN(C)C2`, the viability was 1.84% (active).

Take `O=C(c1cc2sccc2n1Cc1ccc(F)cc1)N1CCc2ccccc21`: the viability was 76%.

For `Cc1cccc(C)c1NC(=O)CSc1nnc(-c2ccccc2)n1Cc1ccc2c(c1)OCO2`, the viability was 72.2%.

With `CCOC(=O)C1CCN(C(c2cc3cc(C)cc(C)c3[nH]c2=O)c2nnnn2C2CCCCC2)CC1` (configuration not stated), the viability is 6.09% (active).

For the molecule `CC(C)c1nc(N2CCOCC2)c(C#N)c2c1COC(C)(C)C2`, the viability was 79.6%.

For `Cc1cc(NC(=O)CN2CCCC(C)C2)n(-c2nc3ccccc3s2)n1` (configuration not stated), the viability is 62.1%.

Regarding `Cc1c(NC(=O)CSc2cccc3cccnc23)c(=O)n(-c2ccccc2)n1C`, the viability is 0.71% (active).

Regarding `Cc1cc(C)c(S(=O)(=O)N2C=CC(C(F)(F)F)=NCC2)c(C)c1`, the viability is 109%.

Consider `CSc1nc(C)cc(SC(C(C)=O)C(=O)Nc2ccccc2)n1` (configuration not stated), for which the viability was 100%.

`Cc1cc(NC(=O)Nc2ccccc2)n(-c2ccccc2)n1`: the viability was 92.7%.

For the molecule `O=C(Cn1c(=O)sc2ccccc21)Nc1nc2c(s1)CCCC2`, the viability is 63.2%.

As for `CN=C1SC(CC(=O)Nc2ccc(C(=O)O)cc2)C(=O)N1C` (configuration not stated), the viability was 97.5%.

On to `Cc1ccc(S(=O)(=O)N2CC(=O)Nc3ccccc32)cc1C`, for which the viability was 102%.

For `CC(C)NS(=O)(=O)c1ccc(NC(=O)C2CCCCC2)cc1`, the viability is 109%.

As to `CCOC(=O)c1nc(-c2ccc3c(c2)OCO3)[nH]c1C`, the viability was 36% (active).

As to `Cc1ccc2nc(-c3ccc(SCC(=O)Nc4cc(C)on4)nc3)[nH]c2c1`, the viability was 10.7% (active).

In the case of `CCCCCc1ccc(-c2ccc(C(=O)O)cc2)nc1`, the viability is 35.7% (active).

With `CCOc1ccccc1NC(=O)c1cccnc1`, the viability is 87.4%.

On to `COc1ccc(Br)cc1CN1CCN(C(=O)c2cccc(OC)c2OC)CC1`, for which the viability was 70.4%.

Take `CCOC(=O)C1CCc2nc3ccccc3c(=O)n21` (configuration not stated): the viability was 96.6%.

Consider `COC(=O)c1sc(NC(=O)c2ccc(OC)cc2OC)nc1C`, for which the viability was 69.8%.

Turning to `Cc1ccc(S(=O)(=O)N2CCN(S(=O)(=O)N3CCOCC3)CC2)cc1`, the viability is 93.1%.

For `Cn1c(NN)nc2sc3c(c2c1=O)CCC3`, the viability was 96.5%.

On to `OC(CN=c1sc2ccccc2n1CC(O)COc1ccccc1)COc1ccccc1` (configuration not stated), for which the viability was 23.3% (active).

As to `Cc1ccc(NC(=O)N2CCC(O)(c3cccnc3)CC2)cc1`, the viability was 78.4%.

Turning to `O=C(CN1CCN(C(=O)c2ccco2)CC1)Nc1ccc2c(c1)OCO2`, the viability is 110%.

For the molecule `O=C(Nn1cc(C(=O)N2CCN(c3ccccc3F)CC2)c2ccccc2c1=O)c1cnccn1`, the viability is 34.7% (active).

Consider `C=CCN(C(=O)Nc1ccc2oc(C)nc2c1)c1ccccc1`, for which the viability was 78.7%.

As for `O=C(NCC1CCC(C(=O)O)CC1)OCc1ccccc1` (configuration not stated), the viability is 98.5%.

`CCn1c(=O)cc(OCC(=O)NCCCN2CCN(c3cccc(Cl)c3)CC2)c2ccccc21`: the viability is 43.8%.

With `CCCCc1nnc(NC(=O)CS(=O)(=O)Cc2ccccc2)s1`, the viability is 97%.

As to `CCCCN(CC)CCCNC(=O)CS(=O)(=O)Cc1nc(-c2cccc(OC)c2)oc1C`, the viability is 88.1%.

In the case of `CCOC(=O)CN1C(=O)C(O)(CC(=O)c2ccccn2)c2ccccc21` (configuration not stated), the viability is 46.4%.

Consider `CCOC(=O)CSC1=C(C#N)C(c2ccco2)C(C(=O)OCc2ccccc2)=C(C)N1` (configuration not stated), for which the viability was 22.2% (active).

As to `Cc1ccc(SCC(=O)c2cc(C)c(OC(=S)N(C)C)c(C)c2)cc1`, the viability is 64.6%.

In the case of `CCCCNC(=O)C1CCCNC1=O` (configuration not stated), the viability is 98.9%.

Take `CCN(CC)C(=O)CN(c1cccc(OC)c1)S(=O)(=O)c1ccc(C)cc1`: the viability is 82.3%.

Take `COc1ccccc1N1CC(O)=C(c2nc3ccccc3s2)C1=N`: the viability is 31.6% (active).

Consider `O=C(Nc1ccc2oc(-c3ccc4ccccc4c3)nc2c1)c1cccs1`, for which the viability is 2.65% (active).

On to `CCC(O)CNc1nc(-n2nc(C)cc2C)nc2sc3c(c12)CC(C)(C)OC3` (configuration not stated), for which the viability is 44.6%.

Take `CCCCCN1CC(O)=C(c2nc(-c3ccc(Cl)cc3)cs2)C1=N`: the viability was 99%.

For the molecule `CS(=O)(=O)N(CC(O)Cn1c2ccccc2c2ccccc21)c1cccc2ccccc12` (configuration not stated), the viability is 1.71% (active).

As for `CCn1c(C)nc2c1C(=O)c1ccccc1C2=O`, the viability is 69.1%.

Regarding `Cc1cc(=O)[nH]c(SCc2cccc(F)c2)n1`, the viability was 106%.

Regarding `COc1ccc(C(=O)N2CC3(C)CC2CC(C)(C)C3)cc1OC` (configuration not stated), the viability was 88.7%.

As for `O=C(O)CSCc1ccc(C(=O)O)o1`, the viability was 96.9%.

For the molecule `CS(=O)(=O)N(Cc1nc2sc3c(c2c(=O)[nH]1)CCCC3)C1CCCCC1`, the viability is 16.8% (active).

As to `Cc1cccc(-c2nc3c(c(SCC(=O)N4CCOCC4)n2)CCCC3)c1`, the viability was 70.3%.

In the case of `O=S(=O)(c1ccc(Br)cc1)n1ccc2ccccc21`, the viability is 8.36% (active).

`NC1=NC(=O)C2(COC(c3ccccc3Cl)OC2)S1` (configuration not stated): the viability was 92.6%.

Consider `c1ccc(-n2ncc3c2ncn2c(CSc4nc5ccccc5s4)nnc32)cc1`, for which the viability was 5.83% (active).

As to `Cc1cccc(NC(=O)CSc2nnc(-c3ccco3)o2)c1`, the viability is 96.2%.

Take `COc1ccc2[nH]c(=O)c(CN(Cc3nnnn3CCc3ccccc3)CC3CCCO3)cc2c1` (configuration not stated): the viability is 67.1%.

For the molecule `Cc1[nH]n(-c2cccc(Cl)c2)c(=O)c1/C=N/n1c(C)nc2ccccc2c1=O`, the viability was 29.1% (active).

Take `Cc1ccc(-n2c(SCC(=O)NCc3ccc4c(c3)OCO4)nnc2-c2cccnc2)c(C)c1`: the viability was 35.1% (active).

With `CCn1c(CNC(=O)c2ccccc2)nnc1SCC(=O)N1CCN(c2ccccc2)CC1`, the viability was 90.4%.

As to `COc1ccc(NC(=O)C2C3C=CC(C3)C2C(=O)NCc2ccccn2)c(OC)c1` (configuration not stated), the viability is 93.1%.

Take `Cc1nc2cc(NC(=O)NCc3ccccc3)ccc2o1`: the viability was 95.1%.

For the molecule `CC(C)(C)C(=O)Cn1c(NCCO)nc2ccccc21`, the viability was 98%.

For `c1ccc(-c2noc(-c3cccs3)n2)nc1`, the viability is 70.6%.

Regarding `O=C(c1cccc(C(=O)N2CCN(c3ccc(F)cc3)CC2)c1)N1CCN(c2ccc(F)cc2)CC1`, the viability was 70.1%.

Take `CCOc1ccc(-n2c(N)c(C(=O)NCC3CCCO3)sc2=S)cc1` (configuration not stated): the viability is 94.8%.

Turning to `COc1ccccc1-n1c(CNC(=O)c2ccccc2)nnc1SCC(=O)Nc1nnc(C)s1`, the viability was 108%.

With `O=C(Cn1cnc2c(nnn2Cc2ccc(F)cc2)c1=O)NCc1ccc2c(c1)OCO2`, the viability is 95.8%.

As for `O=C(NC(C(=O)NCCN1CCOCC1)C12CC3CC(CC(C3)C1)C2)C1CCCCC1` (configuration not stated), the viability is 90.9%.

As to `CC(=O)c1ccc(S(=O)(=O)N2CCN(c3nc4c(C)c(C)ccc4cc3C#N)CC2)cc1`, the viability is 36% (active).

For `O=C(NCc1ccccc1Cl)c1csc2c1CCCCC2`, the viability is 97.3%.

Regarding `Cc1ccc(-c2noc(CSc3nnc(-c4ccccc4)n3C)n2)cc1`, the viability is 85.9%.

Consider `Cc1noc(/C=C/c2ccco2)c1S(=O)(=O)N1CCC(C(=O)N2CCc3ccccc32)CC1`, for which the viability is 81.4%.
